Reference: PubChem BioAssay AID1159580 (chemical genetic matrix, 2015)
Out of some 5,500 compounds screened, about 2,000 (36%) were called active. Roughly 18% stayed inconclusive and do not appear here. Cut-off read from the data, not from the text of the source: active = normalized growth mostly below about 0.91 (no sharp cut-off); inconclusive = no clear call, values can overlap the other calls; inactive = mostly above about 0.92. Some of the results follow.

Assay: chemical genetic growth profiling, strain panel (AID 1159580);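 note: tested at 20 µM; growth read once vehicle control cultures reached saturation at 30 °C; 1 = growth at the plate median or of vehicle wells; lower values mean less growth of the strain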
Details: growth OD

Measured: normalized growth

NC[C@H]1O[C@H](O[C@H]2C(O[C@@H]3O[C@H](CO)[C@@H](O)[C@H]3O)[C@@H](O)[C@H](N)C[C@@H]2N)[C@H](N)[C@@H](O)[C@@H]1O (some centres not stated)
inactive: S. cerevisiae deletion strains, locus YJR075W, strain HOC1, stronger effect = lower value 0.987 | S. cerevisiae deletion strains, locus YKL009W, strain mrt4, stronger effect = lower value 0.995 | S. cerevisiae deletion strains, locus YKL068W, stronger effect = lower value 0.99 | S. cerevisiae deletion strains, locus YKL085W, strain MDH1 (second series), stronger effect = lower value 1 | S. cerevisiae deletion strains, locus YKL085W, strain MDH1, stronger effect = lower value 1 | S. cerevisiae deletion strains, locus YKL160W, strain elf1, stronger effect = lower value 1.01 | S. cerevisiae deletion strains, locus YKL190W, strain CNB1, stronger effect = lower value 1.02 | S. cerevisiae deletion strains, locus YKR001C, strain vps1, stronger effect = lower value 0.976 | S. cerevisiae deletion strains, locus YKR026C, strain gcn3, stronger effect = lower value 0.982 | S. cerevisiae deletion strains, locus YKR091W, strain srl3, stronger effect = lower value 0.993 | S. cerevisiae deletion strains, locus YLL001W, strain dnm1, stronger effect = lower value 1 | S. cerevisiae deletion strains, locus YLL026W, stronger effect = lower value 0.984 | S. cerevisiae deletion strains, locus YLL041C, strain sdh2, stronger effect = lower value 0.995 | S. cerevisiae deletion strains, locus YLR027C, strain aat2, stronger effect = lower value 1 | S. cerevisiae deletion strains, locus YLR039C, strain RIC1, stronger effect = lower value 0.989 | S. cerevisiae deletion strains, locus YLR058C, strain SHM2, stronger effect = lower value 0.99 | S. cerevisiae deletion strains, locus YLR102C, strain apc9, stronger effect = lower value 0.999 | S. cerevisiae deletion strains, locus YLR113W, strain HOG1, stronger effect = lower value 1.03 | S. cerevisiae deletion strains, locus YLR221C, strain rsa3, stronger effect = lower value 1 | S. cerevisiae deletion strains, locus YLR258W, strain gsy2, stronger effect = lower value 0.995 | S. cerevisiae deletion strains, locus YLR262C, strain YPT6 (second series), stronger effect = lower value 1.01 | S. cerevisiae deletion strains, locus YLR262C, strain YPT6, stronger effect = lower value 0.997 | S. cerevisiae deletion strains, locus YLR268W, strain sec22, stronger effect = lower value 0.955 | S. cerevisiae deletion strains, locus YLR320W, strain mms22, stronger effect = lower value 0.991 | S. cerevisiae deletion strains, locus YLR330W, strain CHS5, stronger effect = lower value 0.997 | S. cerevisiae deletion strains, locus YLR342W, strain FKS1 (second series), stronger effect = lower value 1.03 | S. cerevisiae deletion strains, locus YLR342W, strain FKS1, stronger effect = lower value 1 | S. cerevisiae deletion strains, locus YLR357W, strain rsc2, stronger effect = lower value 0.967 | S. cerevisiae deletion strains, locus YLR370C, strain arc18, stronger effect = lower value 0.998 | S. cerevisiae deletion strains, locus YLR371W, strain rom2, stronger effect = lower value 0.987 | S. cerevisiae deletion strains, locus YLR384C, strain iki3, stronger effect = lower value 0.985 | S. cerevisiae deletion strains, locus YLR418C, strain cdc73, stronger effect = lower value 0.975 | S. cerevisiae deletion strains, locus YML016C, strain PPZ1, stronger effect = lower value 0.992 | S. cerevisiae deletion strains, locus YML032C, strain rad52, stronger effect = lower value 0.979 | S. cerevisiae deletion strains, locus YML120C, strain ndi1, stronger effect = lower value 1.01 | S. cerevisiae deletion strains, locus YML124C, strain tub3, stronger effect = lower value 0.993 | S. cerevisiae deletion strains, locus YMR058W, strain fet3, stronger effect = lower value 1 | S. cerevisiae deletion strains, locus YMR078C, strain ctf18, stronger effect = lower value 0.99 | S. cerevisiae deletion strains, locus YMR125W, strain sto1, stronger effect = lower value 0.963 | S. cerevisiae deletion strains, locus YMR129W, stronger effect = lower value 0.981 | S. cerevisiae deletion strains, locus YMR205C, strain PFK2, stronger effect = lower value 0.962 | S. cerevisiae deletion strains, locus YMR223W, strain ubp8, stronger effect = lower value 1.01 | S. cerevisiae deletion strains, locus YMR231W, strain pep5, stronger effect = lower value 1 | S. cerevisiae deletion strains, locus YMR263W, strain SAP30, stronger effect = lower value 0.995 | S. cerevisiae deletion strains, locus YMR307W, strain GAS1, stronger effect = lower value 0.997 | S. cerevisiae deletion strains, locus YNL067W, strain RPL9B, stronger effect = lower value 0.984 | S. cerevisiae deletion strains, locus YNL071W, strain lat1, stronger effect = lower value 1.01 | S. cerevisiae deletion strains, locus YNL128W, strain TEP1, stronger effect = lower value 0.994 | S. cerevisiae deletion strains, locus YNL153C, strain GIM3, stronger effect = lower value 0.993 | S. cerevisiae deletion strains, locus YNL183C, strain NPR1, stronger effect = lower value 0.974 | S. cerevisiae deletion strains, locus YNL209W, strain ssb2, stronger effect = lower value 1 | S. cerevisiae deletion strains, locus YNL233W, strain BNI4, stronger effect = lower value 0.981 | S. cerevisiae deletion strains, locus YNL248C, strain rpa49, stronger effect = lower value 1.01 | S. cerevisiae deletion strains, locus YNL250W, strain rad50, stronger effect = lower value 0.987 | S. cerevisiae deletion strains, locus YNL271C, strain bni1, stronger effect = lower value 0.99 | S. cerevisiae deletion strains, locus YNL298W, strain CLA4, stronger effect = lower value 0.981 | S. cerevisiae deletion strains, locus YNL307C, strain MCK1, stronger effect = lower value 0.989 | S. cerevisiae deletion strains, locus YNL322C, strain KRE1 (second series), stronger effect = lower value 0.987 | S. cerevisiae deletion strains, locus YNL322C, strain KRE1, stronger effect = lower value 1 | S. cerevisiae deletion strains, locus YNR049C, strain mso1, stronger effect = lower value 0.997 | S. cerevisiae deletion strains, locus YNR052C, strain pop2, stronger effect = lower value 0.992 | S. cerevisiae deletion strains, locus YOL006C, strain TOP1, stronger effect = lower value 0.988 | S. cerevisiae deletion strains, locus YOL012C, strain htz1 0.933 | S. cerevisiae deletion strains, locus YOL147C, strain pex11, stronger effect = lower value 0.989 | S. cerevisiae deletion strains, locus YOR001W, strain rrp6, stronger effect = lower value 1 | S. cerevisiae deletion strains, locus YOR061W, strain CKA2, stronger effect = lower value 0.997 | S. cerevisiae deletion strains, locus YOR069W, strain VPS5, stronger effect = lower value 0.988 | S. cerevisiae deletion strains, locus YOR070C, strain gyp1, stronger effect = lower value 1 | S. cerevisiae deletion strains, locus YOR080W, strain dia2, stronger effect = lower value 0.987 | S. cerevisiae deletion strains, locus YOR083W, strain WHI5, stronger effect = lower value 1.01 | S. cerevisiae deletion strains, locus YOR106W, strain vam3, stronger effect = lower value 1 | S. cerevisiae deletion strains, locus YOR136W, strain idh2, stronger effect = lower value 0.995 | S. cerevisiae deletion strains, locus YOR144C, strain elg1, stronger effect = lower value 0.985 | S. cerevisiae deletion strains, locus YOR184W, strain ser1, stronger effect = lower value 0.975 | S. cerevisiae deletion strains, locus YOR231W, strain MKK1, stronger effect = lower value 0.975 | S. cerevisiae deletion strains, locus YOR265W, strain rbl2, stronger effect = lower value 0.991 | S. cerevisiae deletion strains, locus YOR270C, strain vph1, stronger effect = lower value 1.01 | S. cerevisiae deletion strains, locus YOR290C, strain snf2, stronger effect = lower value 0.957 | S. cerevisiae deletion strains, locus YOR316C, strain cot1, stronger effect = lower value 0.994 | S. cerevisiae deletion strains, locus YPL051W, strain arl3, stronger effect = lower value 1.01 | S. cerevisiae deletion strains, locus YPL055C, strain LGE1, stronger effect = lower value 1.04 | S. cerevisiae deletion strains, locus YPL078C, strain atp4, stronger effect = lower value 1.01 | S. cerevisiae deletion strains, locus YPL106C, strain sse1, stronger effect = lower value 0.951 | S. cerevisiae deletion strains, locus YPL240C, strain hsp82, stronger effect = lower value 1.01 | S. cerevisiae deletion strains, locus YPL241C, strain CIN2, stronger effect = lower value 1 | S. cerevisiae deletion strains, locus YPL256C, strain CLN2, stronger effect = lower value 0.986 | S. cerevisiae deletion strains, locus YPR119W, strain clb2, stronger effect = lower value 1 | S. cerevisiae deletion strains, locus YPR141C, strain kar3, stronger effect = lower value 0.978 | S. cerevisiae deletion strains, locus YPR163C, strain tif3, stronger effect = lower value 0.989 | S. cerevisiae deletion strains, locus YPR167C, strain met16, stronger effect = lower value 0.991 | S. cerevisiae deletion strains, strain wtn01, stronger effect = lower value 0.956 | S. cerevisiae strains, strain wild type, stronger effect = lower value 1
